The whole screen tested about 13,000 compounds, of which about 3,200 (25%) showed an effect of 50% or more. Some of the results follow.
System: P. falciparum stage V gametocytes
Parameters: BacTiter-Glo ATP luminescence viability of purified stage V gametocytes in 384-well plates, per cent inhibition versus DMSO
Settings: 48 h, 5 µM; inhibitor

Row | SMILES | % Inhibition [%]
1 | CN1CCCC(CN2CCN(Cc3cccc(-c4ccc(-c5nc6ccc(F)cc6[nH]5)cc4)c3)CC2)C1 (stereo not shown) [TCMDC-133891] | 104.2
2 | CC(Nc1nncc(-c2cccc(F)c2)n1)c1ccc(F)cc1 (stereo not shown) [TCMDC-124683] | -23.73
3 | CN(C)CC(=O)NCC(NCCCNc1cc(=O)c2ccccc2[nH]1)c1cc(Br)cc(Br)c1 (stereo not shown) [TCMDC-140314] | -36.64
4 | O=C(Cc1cnc[nH]1)Nc1cccc(-c2cccc(-c3nc4ccc(F)cc4[nH]3)c2)c1 [TCMDC-136943] | 10.3
5 | CN(C)CCN(C)Cc1ccc(-c2cccc(NC(=O)c3cccc(C#N)c3)c2)cc1 [TCMDC-132651] | -77.89
6 | N=C(N)c1ccc(NCc2cccc(C(=O)O)c2)cc1 [TCMDC-136136] | -78.43
7 | Clc1cc(Cl)c2cc(CN[C@H]3CCC[C@@H]3CNc3nc4ccccc4[nH]3)[nH]c2c1 [TCMDC-139878] | 63.13
8 | CCN(CC)/C(=N/C(=N)NCc1cccc(Cl)c1)NCCCCCCN/C(=N\C(=N)NCc1cccc(Cl)c1)N(CC)CC [TCMDC-131820] | 122
9 | Cc1nc(-c2ccc(-c3ccc(C(=O)Nc4ccc(I)c(OCCN5CCCC5)c4)cc3)c(C)c2)no1 [TCMDC-139109] | 57.83
10 | CN1CCN(CCc2ccc3nc(-c4csc(Cc5cc(Cl)ccc5OCc5ccccc5)n4)[nH]c3c2)CC1 [TCMDC-132171] | 95.37
11 | Cc1cccc2nc(-c3ccc(-c4cccc(CN5CCN(CCN6CCOCC6)CC5)c4)s3)[nH]c12.O=C(O)C(F)(F)F [TCMDC-133925] | 7.217
12 | COc1ccc2nccc([C@@H](O)CN3CCC(NC[C@H](Cc4ccccc4)NC(=O)OC(C)(C)C)CC3)c2c1 [TCMDC-140729] | 28.25
13 | OCCN1CCN(C2Cc3ccc(F)cc3Sc3ccc(Cl)cc32)CC1 (stereo not shown) [TCMDC-123467] | 11.59
14 | Cc1cc(C)cc(OCC(O)CN(Cc2cc(Cl)cc(Cl)c2)C(=O)Nc2ccc([N+](=O)[O-])cc2)c1 (stereo not shown) [TCMDC-141478] | -6.134
15 | O=C(CCCCCNC(=O)c1ccc(O)c(-c2ccc(Cl)c(Cl)c2)c1)NCc1cccc2ccccc12 [TCMDC-140875] | 8.372
16 | Cc1nc2ccccc2n1C1CC2CCC(C1)N2Cc1nccn1-c1ccccc1 (stereo not shown) [TCMDC-134167] | -3.664
17 | Cc1noc(-c2ccccc2)c1NC(=O)N1CCN(CCCCCCNC(=O)/C=C/c2ccc(Cl)c(Cl)c2)CC1 [TCMDC-135892] | 75.05
18 | Cc1ccc(Nc2nc(N/N=C/c3cccc([N+](=O)[O-])c3)nc(Nc3ccccc3)n2)c(C)c1 [TCMDC-124206] | 1.923
19 | O=C(Nc1ccc(-c2nc3ccccc3[nH]2)cc1)C1CCCN(CC2CC2)C1 (stereo not drawn) [TCMDC-124656] | -0.844
20 | COc1cc(Nc2ccnc3ccc(C(F)(F)F)cc23)cc(OC)c1OC [TCMDC-138471] | 8.096
21 | COc1ccc(NC(=O)c2ccc3[nH]c(-c4ccc(Cl)cc4)cc3c2)cc1OCCN(C)C [TCMDC-138706] | -82.62
22 | Nc1ncnc2cc(-c3cccc(NC(=O)Nc4ccccc4)c3)sc12 [TCMDC-135255] | -37.99
23 | O=C(CC1CCCC1)Nc1ccc2c(c1)CCC2 [TCMDC-124327] | 8.334
24 | O=C(Cn1c(CCc2cccc(F)c2F)nc(=O)c2ccccc21)N(Cc1ccc(-c2ccc(C(F)(F)F)cc2)cc1)C1CCN(C2CCOCC2)CC1 [TCMDC-136502] | 73.92
25 | COc1cc2c(cc1S(=O)(=O)c1ccc(COc3ccc(C(F)(F)F)cc3)cc1)CNCC2 [TCMDC-134479] | -1.894

Row | SMILES | % Inhibition [%]
26 | Cc1ccccc1C1CCN(C2CCC(NC(=O)c3cc4cc(C(C)C)ccc4[nH]3)CC2)CC1 (stereo not shown) [TCMDC-133554] | 15.06
27 | CCCCCCn1c(Sc2ccc(C#N)c([N+](=O)[O-])c2)nnc1-c1cccs1 [TCMDC-135586] | 11.04
28 | CC1(C)N=C(N)N=C(N)N1OCCCOc1cc(Cl)c(Cl)cc1Cl [TCMDC-137301] | -2.55
29 | O=C(CN1CCN(S(=O)(=O)C=Cc2ccccc2)CC1)Nc1cc(C(F)(F)F)ccc1Cl [TCMDC-124538] | -9.823
30 | N#Cc1cc([N+](=O)[O-])ccc1-n1nc(-c2cccc(Cl)c2)n(CC2CCCO2)c1=S (stereo not shown) [TCMDC-134718] | 89.7
31 | CCOc1ccc(C(C)NC(=O)Nc2ccccc2)cc1OCC (stereo not shown) [TCMDC-123556] | 52.41
32 | CN1CCN(C(C(=O)NCc2cc(Cl)cc(Cl)c2)c2ccccc2-c2ccsc2)CC1 (stereo not shown) [TCMDC-135388] | 68.05
33 | CCOc1c(OC)ccc2c1CCN(CCN1CCC(CNC(=O)c3ccc(-c4ccc(C(F)(F)F)cc4)cc3)CC1)C2 [TCMDC-138806] | 11.85
34 | CCc1cccc(C)c1-n1nc(-c2cc(C(C)(C)C)oc2C)cc1N [TCMDC-134028] | 9.67
35 | COc1ccc2nccc([C@@H](O)CN3CCC(NC(=O)C(c4cc5ccccc5o4)N4CCN(c5ccccc5)CC4)CC3)c2c1 (stereo partly shown) [TCMDC-140989] | 28.59
36 | Nc1cccc(CNCc2cccc(-c3ccc(-c4nc5ccc(C(F)(F)F)cc5[nH]4)cc3)c2)c1 [TCMDC-132935] | -40.76
37 | COc1ccc(Nc2nccc(NCCNC(=O)Nc3ccccc3F)n2)cc1 [TCMDC-133645] | -48.4
38 | COc1ccc2c(=O)c3ccc(OC)cc3[nH]c2c1 [TCMDC-132054] | 37.12
39 | Cc1nc2ccccc2c(=O)n1NCc1ccc(Cl)c(Cl)c1 [TCMDC-131405] | 15.32
40 | CC(CN1CCN(C)CC1)C(=O)Nc1ccc(-c2cccc(-c3nc4ccc(F)cc4[nH]3)c2)cc1 (stereo not shown) [TCMDC-137143] | 97.96
41 | O=C(N[C@@H](CC1CCCCC1)C(=O)NC1CC1)c1ccc(O)c(-c2cccc(C(F)(F)F)c2)c1 [TCMDC-140807] | 9.846
42 | CN(C)CCOc1cccc(NC(=O)Nc2ccc(-c3ccccc3)cc2)c1 [TCMDC-139537] | 22.41
43 | N#Cc1cccc(NC(=O)Nc2cccc(-c3cccc(-c4nc5ccc(C(F)(F)F)cc5[nH]4)c3)c2)c1 [TCMDC-133195] | -34.96
44 | Cc1cccc(C(=O)Nc2ccnc(N(C)CCCN(C)Cc3cccc(C#N)c3)c2)c1 [TCMDC-134968] | 26.78
45 | CCCc1ccc(S(=O)(=O)NC2CCN(c3ccnc(Nc4ccc(OC)cc4)n3)C2)cc1 (stereo not shown) [TCMDC-133613] | 30.72
46 | Cc1cc(-c2ccc(O)c(CNC3CCCCC3)c2)cnc1N [TCMDC-138129] | -11.73
47 | O=C(/C=C/c1ccc(C(F)(F)F)cc1)NCCCCCN1CCN(C(=O)Nc2ccc(Cl)cc2)CC1 [TCMDC-136095] | -21.7
48 | CCN(CC)CC(O)CNc1c2ccc([N+](=O)[O-])cc2nc2cc(OC)c(OC)cc12.Cl (stereo not drawn) [TCMDC-138079] | 90.61
49 | CNC(=O)c1ccc2[nH]cc(C3CCN(CC4CCC(NC(=O)/C=C/c5ccccc5Cl)CC4)CC3)c2c1 (stereo not shown) [TCMDC-139978] | -4.902

From paper PMC4552634, “A New Set of Chemical Starting Points with Plasmodium falciparum Transmission-Blocking Potential for Antimalarial Drug Discovery” (PLoS ONE, 2015)
